Compounds without any hit were thinned out: in the full panel of roughly 79,000, 15% have a hit. Active and inactive are the calls of the source. Rule as the data show it: active = growth inhibition above about 70%; inactive = the rest.

One experiment in a line: NCI Yeast Anticancer Drug Screen. Data for the bub3 strain (AID 167). To be noted: S. cerevisiae bub3 mutant strain, at 50.0 µM (retest, dose inferred, filed as 5.0), hits give high values. The procedure, abridged: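 Readout: yeast growth inhibition, expressed relative to vehicle-only wells. The test organism is a mutant strain from a panel with lesions in DNA repair or checkpoint genes.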
`C/C(=N/Nc1ccc([N+](=O)[O-])cc1[N+](=O)[O-])C1=CCC(C(C)(C)C)CC1` (stereo not given): the growth inhibition was -1% (inactive). The same measure, in the same setting: the figure for `Cc1ccc(C)c(N2C(=O)C(=O)C(c3nc4ccccc4o3)/C(=N\NC(=O)c3ccccc3O)C2=O)c1` (stereo not given) is 29% (inactive). The same measure, in the same setting: the figure for `O=C(/C=C/C=C/c1ccccc1)c1ccco1` is 57% (inactive); for `O=C1CCC(=O)c2c1c(O)c1ccncc1c2O` it is 99% (active).

For the compound `CNC(=O)OC(C)CN1c2ccccc2Sc2ccc(Cl)cc21` (stereo not given), the growth inhibition is 98% (active). Same read-out and setting: the figure for `c1coc(C2=Nc3cccc4cccc(c34)N2)c1` is 94% (active). Still for that read-out and setting: with `CCOC(=O)[C@]12CCC[C@@]1(O)NC(=O)c1cnccc12` the figure was 9% (inactive). The same measure, in the same setting: with `Cc1cccc(C)c1N1C(=O)C2Nc3ccccc3SC2C1=O` (stereo not given) the figure was 94% (active); with `CCc1cccc(C(C)(C)C)c1NC(=S)N/C=C(\c1ccccc1)S(=O)Cc1ccccc1` (stereo not given), 25% (inactive); with `CC(=O)Nc1ccc(-c2cnc3ccccc3c2)cc1`, -1% (inactive). As to `OCC(CO)C1c2cccc3ccc4cccc1c4c23`, the growth inhibition was 42% (inactive). Same read-out and setting: the figure for `O=C1CC(=S)NC(=S)N1` is -8% (inactive).

For `Cc1c2ccnc(C(N)=O)c2c(C)c2c1[nH]c1ccccc12`, the growth inhibition was 97% (active). On the same count and under the same terms, the figure for `CCC(=O)Sc1ccccc1C(=O)Nc1ccc(Cl)cc1` is 74% (active); for `O=C(O)c1c(Cl)c(Cl)c(Cl)c(Cl)c1-c1c2cc(I)c(=O)c(I)c-2oc2c(I)c(O)c(I)cc12` it is 98% (active). The same measure, in the same setting: the figure for `C=C/C=C/CC=C` is -46% (inactive).

For the compound `Cc1ccccc1N1CCN(c2c3c(nc4ccccc24)CCCCC3)CC1`, the growth inhibition was 95% (active). Turning to `N/N=C(\N)c1ccc2ccc3cccnc3c2n1`, the growth inhibition is 59% (inactive). The same measure, in the same setting: the figure for `CCCCCC(CCCCC)C(=O)O` is 29% (inactive); for `O=Cc1cc(S(=O)(=O)c2ccc(O)c(C=O)c2)ccc1O` it is 11% (inactive).

As to `Cc1ccc(C)c(N2C(=O)C(=O)C(c3nc4ccccc4o3)C(=O)C2=O)c1`, the growth inhibition is 98% (active). Still for that read-out and setting: with `COC(=O)c1cc(C)c2sc3ccccc3c2c1C` the figure was 21% (inactive). Regarding `O=C1NC(=O)N(c2ccc(Cl)c(Cl)c2)C1=O`, the growth inhibition was -1% (inactive).

In the case of `Clc1ccc2oc(N3CCCCC3)nc2c1`, the growth inhibition was 15% (inactive). Same read-out and setting: the figure for `Cc1ccc(N=NC(C(=O)c2ccccc2)C(=O)c2ccccc2)cc1` is 95% (active).

Still in this experiment, the particulars now being: S. cerevisiae bub3 mutant strain, at 50.0 µM, hits give high values.
In the case of `CCCCCCCCCCCCCCOC(=O)C(N)Cc1ccc(O)cc1` (stereo not given), the growth inhibition is 98.5% (active). For the compound `CN(C)c1ccc(C(O)(Cc2cccc(C#N)c2)c2ccc(N(C)C)cc2)cc1`, the growth inhibition is 69% (inactive). Same read-out and setting: with `O=C(NNC(=O)c1cccc(C(=O)NNC(=O)c2ccc(Cl)c(Cl)c2)n1)c1ccc(Cl)c(Cl)c1` the figure was 70.2% (active). On the same count and under the same terms, with `C=C1C(=O)O[C@H]2[C@H](OC(C)=O)[C@@H](C)CCC/C(C)=C/CC[C@@]3(C)O[C@@H]3C[C@@H]12` the figure was 93% (active); with `O=C(c1ccccc1)C1OC1c1ccccc1Cl` (stereo not given), -3.7% (inactive); with `[N-]=[N+]=Nc1ccc(SSCCC(=O)ON2C(=O)CCC2=O)cc1`, 98.7% (active). On the same count and under the same terms, with `Cc1cc(N(CCC#N)CCC#N)ccc1/C(N=Nc1cccc([N+](=O)[O-])c1)=N/NC(=O)c1cc(Cl)ccc1O` the figure was 79.3% (active). As for `CC(C)/C(Cl)=N\OC(=O)Nc1ccc(S(N)(=O)=O)cc1`, the growth inhibition is 77.2% (active).

Turning to `CCCCCCCCCCCCCC(=O)OCC(O)CO` (stereo not given), the growth inhibition is 8.05% (inactive). The same measure, in the same setting: with `O=C1C=CC(=O)N1C1CCCCC1` the figure was 99.7% (active); with `CCCCCCCCCCCC(=O)OCC1OC(n2cc(F)c(=O)[nH]c2=O)C(N)C(O)C1O` (stereo not given), 90.3% (active); with `CN(C)c1ccc(C2C=C(c3ccccc3)Oc3ccccc32)cc1` (stereo not given), 95.8% (active).

With `CS(=O)(=O)OCCN(CCOS(C)(=O)=O)c1ccc(C=Nc2cccc(Cl)c2)cc1`, the growth inhibition is 43% (inactive). On the same count and under the same terms, the figure for `O=C1C(=O)N(c2cc(Cl)ccc2Cl)C(=O)C(=O)C1c1nc2ccccc2o1` is 57.1% (inactive).

Turning to `CC1=NC(=Cc2ccc(Cl)cc2)C(=O)N1n1c(-c2ccccc2)nc2ccccc2c1=O`, the growth inhibition was 82% (active). The same measure, in the same setting: the figure for `C/C(=N/Nc1ccc([N+](=O)[O-])cc1[N+](=O)[O-])C1=CCC(C(C)(C)C)CC1` (stereo not given) is -11.6% (inactive).

`Cc1ccc(C)c(N2C(=O)C(=O)C(c3nc4ccccc4o3)/C(=N\NC(=O)c3ccccc3O)C2=O)c1` (stereo not given): the growth inhibition is 27.4% (inactive). Consider `O=C(/C=C/C=C/c1ccccc1)c1ccco1`, for which the growth inhibition was 91.9% (active). The same measure, in the same setting: the figure for `O=C1CCC(=O)c2c1c(O)c1ccncc1c2O` is 99.2% (active); for `CNC(=O)OC(C)CN1c2ccccc2Sc2ccc(Cl)cc21` (stereo not given) it is 88.3% (active). The same measure, in the same setting: with `c1coc(C2=Nc3cccc4cccc(c34)N2)c1` the figure was 36.4% (inactive); with `CCOC(=O)[C@]12CCC[C@@]1(O)NC(=O)c1cnccc12`, 96.9% (active). Same read-out and setting: with `Cc1cccc(C)c1N1C(=O)C2Nc3ccccc3SC2C1=O` (stereo not given) the figure was 98.3% (active); with `CCc1cccc(C(C)(C)C)c1NC(=S)N/C=C(\c1ccccc1)S(=O)Cc1ccccc1` (stereo not given), 73.4% (active). On to `CC(=O)Nc1ccc(-c2cnc3ccccc3c2)cc1`, for which the growth inhibition was 11.2% (inactive). On the same count and under the same terms, the figure for `OCC(CO)C1c2cccc3ccc4cccc1c4c23` is 53.5% (inactive); for `O=C1CC(=S)NC(=S)N1` it is -10.4% (inactive). As to `Cc1c2ccnc(C(N)=O)c2c(C)c2c1[nH]c1ccccc12`, the growth inhibition is 56.1% (inactive).

Consider `CCC(=O)Sc1ccccc1C(=O)Nc1ccc(Cl)cc1`, for which the growth inhibition is 56.4% (inactive). The same measure, in the same setting: the figure for `O=C(O)c1c(Cl)c(Cl)c(Cl)c(Cl)c1-c1c2cc(I)c(=O)c(I)c-2oc2c(I)c(O)c(I)cc12` is 91.4% (active).

As for `C=C/C=C/CC=C`, the growth inhibition was 21.4% (inactive). On the same count and under the same terms, with `Cc1ccccc1N1CCN(c2c3c(nc4ccccc24)CCCCC3)CC1` the figure was 97.5% (active). On the same count and under the same terms, the figure for `N/N=C(\N)c1ccc2ccc3cccnc3c2n1` is 41.5% (inactive); for `CCCCCC(CCCCC)C(=O)O` it is 66.2% (inactive); for `O=Cc1cc(S(=O)(=O)c2ccc(O)c(C=O)c2)ccc1O` it is 99% (active).

As to `Cc1ccc(C)c(N2C(=O)C(=O)C(c3nc4ccccc4o3)C(=O)C2=O)c1`, the growth inhibition is 99.3% (active). Same read-out and setting: with `COC(=O)c1cc(C)c2sc3ccccc3c2c1C` the figure was 31.4% (inactive).

Take `O=C1NC(=O)N(c2ccc(Cl)c(Cl)c2)C1=O`: the growth inhibition was 44.5% (inactive). On to `Clc1ccc2oc(N3CCCCC3)nc2c1`, for which the growth inhibition is 99.2% (active).

As for `Cc1ccc(N=NC(C(=O)c2ccccc2)C(=O)c2ccccc2)cc1`, the growth inhibition was 93.1% (active).

These data come from PubChem BioAssay (NCI).
